VP16 counter: VP16 counterscreen qHTS for inhibitors of ROR gamma transcriptional activity; Drosophila S2 Gal4-VP16 UAS-luciferase, luminescence, 20 h; Potency, µM (titrated, usually from 53.6 µM), for inactives: at the top dose activity, negative = inhibition, hits mostly inhibitors; 310,000 compounds, 3.5% hits;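 further: Gal4-VP16 expression switched on by copper sulfate through the metallothionein promoter; nearly all actives have a fitted effect of over 50% in size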
ELG1 DNA repair: qHTS screen for small molecules that inhibit ELG1-dependent DNA repair in human embryonic kidney (HEK293T) cells expressing luciferase-tagged ELG1; HEK293T ELG1-luciferase reporter, luminescence, 16 h; DNA damage induced by 5-fluorouridine; Potency, µM (highest dose often 46.1 µM), inactives show top-dose activity change, negative = inhibition, usual class: inhibitors; 330,000 compounds, 2.3% hits; AID 504467, 2011; further: nearly all actives have a fitted effect of over 55% in size
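HEK293T cells expressing luciferase-tagged ELG1 (2,000/well) received 5-Fluorouridine plus compound or DMSO for 16 hr at 37 °C. Luciferase was read by ONE-Glo luminescence after 30 min at room temperature.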
RORgamma inh: qHTS for inhibitors of ROR gamma transcriptional activity. Nuclear receptor ROR-gamma (Mus musculus), P51450. Drosophila S2 Gal4-RORgamma UAS-luciferase reporter, 20 h. Potency, µM (highest dose often 53.6 µM), for the others: at the highest dose activity change, negative = inhibition, most hits filed as inhibitors. 310,000 compounds, 5.4% hits. AID 2551, 2010; further: nearly all actives have a fitted effect of over 60% in size
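Stably transfected Drosophila Schneider cells are the test system, with ROR gamma fused to Gal4 and luciferase under UAS control; luminescence is read after 20 hr of 700 uM copper sulfate induction at ambient temperature.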
DT40 TDP1 no CPT: qHTS for Inhibitors of human tyrosyl-DNA phosphodiesterase 1 (TDP1): qHTS in cells in absence of CPT; DT40 Tdp1-/- hTDP1 cells, no CPT, ATP luminescence, 48 h; Potency, µM (doses to about 46.2 µM), for the others: at the top dose activity change, negative = growth inhibition, hits mostly inhibitors; 420,000 compounds, 15% hits; further: nearly all actives have a fitted effect of over 55% in size
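Seeded 400 DT40-hTDP1 cells/well (vehicle DMSO, no 20 nM CPT); pinned compounds; ≥48 hr at 37 °C; CellTiter-Glo luminescence as viability measure.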
TDP1 cell CPT: qHTS for Inhibitors of human tyrosyl-DNA phosphodiesterase 1 (TDP1): qHTS in cells in presence of CPT; chicken DT40 Tdp1-/-;hTDP1 cells + 20 nM CPT, ATP luminescence, 48 h; 420,000 compounds, 12% hits; Potency, µM (highest dose often 46.2 µM), without a hit: at the highest dose activity change, negative = growth inhibition, actives largely listed as inhibitors; further: nearly all actives have a fitted effect of over 55% in size
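Chicken DT40 Tdp1-/- cells stably complemented with human TDP1 were seeded at 400 cells/well in medium containing 20 nM camptothecin, exposed to pin-transferred compounds, and grown at 37 °C for at least 48 hr. Viability was read as ATP luminescence.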
ALOX12 inh: Primary qHTS assay for inhibitors of human arachidonate 12S-lipoxygenase (ALOX12): Round 2 | Polyunsaturated fatty acid lipoxygenase ALOX12 (Homo sapiens), P18054 | purified 12hLO, xylenol orange hydroperoxide absorbance | Potency, µM (highest dose often 108 µM), for inactives: at the top dose activity change, negative = inhibition, most hits filed as inhibitors | 580,000 compounds, 1.1% hits
Target sequence (P18054 whole entry, looked up): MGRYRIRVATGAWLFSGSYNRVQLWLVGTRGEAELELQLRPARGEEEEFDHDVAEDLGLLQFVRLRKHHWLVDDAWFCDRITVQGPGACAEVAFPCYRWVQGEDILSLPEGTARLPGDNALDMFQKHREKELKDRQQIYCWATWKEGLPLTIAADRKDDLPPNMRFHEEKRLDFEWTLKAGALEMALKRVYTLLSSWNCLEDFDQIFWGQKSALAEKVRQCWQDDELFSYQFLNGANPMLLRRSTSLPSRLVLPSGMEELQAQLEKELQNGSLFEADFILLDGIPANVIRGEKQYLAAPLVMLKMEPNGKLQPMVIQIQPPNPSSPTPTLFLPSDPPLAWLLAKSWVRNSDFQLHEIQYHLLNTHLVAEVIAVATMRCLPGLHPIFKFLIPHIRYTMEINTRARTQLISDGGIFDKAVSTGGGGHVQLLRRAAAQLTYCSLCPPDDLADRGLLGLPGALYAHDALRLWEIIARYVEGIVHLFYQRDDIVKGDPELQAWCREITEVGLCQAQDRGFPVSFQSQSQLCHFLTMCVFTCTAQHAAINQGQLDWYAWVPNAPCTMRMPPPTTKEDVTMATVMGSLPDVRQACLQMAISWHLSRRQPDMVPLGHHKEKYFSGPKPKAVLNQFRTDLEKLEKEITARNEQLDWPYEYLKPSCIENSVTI
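Purified human 12hLO (150 nM final) in 25 mM Hepes, 0.01% Triton X-100, pH 7.0 was preincubated 15 min at room temperature with compound. Then 40 uM arachidonic acid was added, 30 min. Hydroperoxide was read by Fe-XO absorbance ratio 573/405 nm.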
Active calls of the source: *; ? = inconclusive; · = no result given; [ ] = remark or other dose. Sampled rows, rich in hits. Any-hit rate of the full collection: about 15%. The call rests on the fitted dose curve; in most records, active means well fitted curve in the direction sought with a large enough effect; inconclusive means small, poorly fitted or top-dose-only effect, or another doubt; inactive means no such curve, though single readings can be large; an effect the other way counts as inactive or inconclusive. On the % scale 0 is the no-effect control and ±100 the full control effect; potency means the concentration at half of the fitted maximal effect.

SMILES | VP16 counter | ELG1 DNA repair | RORgamma inh | DT40 TDP1 no CPT | TDP1 cell CPT | ALOX12 inh
CCN(CC)S(=O)(=O)c1cccc(NC(=O)CSc2nc3ccccc3[nH]2)c1 | 0.4% | 23.1µM* | 32.8% | 16.4µM* | 23.1µM* | 1.1%
CC1CCCCN1C(=O)C1COC2(CCN(C(=O)c3ccco3)CC2)N1C(=O)c1ccccc1 (centres undefined) | · | · | · | · | · | 15.6%
CC(C)(C)c1ccc(-c2nnc(SCC(=O)N3CCOC3=O)n2C2CCCC2)cc1 | · | · | · | · | · | -27.8%
CCOC(=O)c1c(NC(=O)COC(=O)c2ccc(O)cc2)sc(C(=O)N(C)C)c1C | -0.2% | ? | -6.3% | 23.1µM* | ? | -0.6%
O=C(O)C1CCN(c2nc(-c3ccccc3)c3cc(Br)ccc3n2)CC1 | -4.0% | 23.8% | -28.6% | ? | -8.3% | -19.7%
CC1=NN(c2ccccc2)C(=O)/C1=C\c1cc(C)n(C)c1C | -23.2% | ? | 15.5% | -26.1% | -10.2% | 0.3%
O=C1CCCN1CCNC(=S)Nc1ccccc1 | 8.6% | 0.1% | -26.6% | -4.8% | -7.4% | 6.6%[57.4 µM]
Cc1nc2sc(-c3ccccc3)nn2c(=O)c1Br | -5.7% | ? | -8.6% | ? | 23.1µM* | 2.9%
